Compound activity (PubChem)
HT1080NT lethal = qHTS for induction of synthetic lethality in tumor cells producing 2HG: qHTS for the HT-1080-NT fibrosarcoma cell line. HT-1080-NT fibrosarcoma viability, CellTiter-Glo ATP luminescence, 48 h. Potency, µM (titrated, usually from 46.1 µM), for inactives: at the highest dose activity, negative = less viability, most hits filed as cytotoxic. 1.6% of 360,000 active. AID 686970, 2013;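 note: NT is the 2HG producing partner of a matched IDH1 knockdown line; potency is the fitted concentration of half-maximal effect; 0% = DMSO-treated cells and -100% = media-only wells without cells; nearly all actives have a fitted effect of over 55% in size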
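Luminescent CellTiter-Glo readout after 48 hours of compound exposure at 37 degrees C defined viability of HT-1080-NT cells. Activity was normalized to DMSO wells and cell-free media wells; concentration-response curves were fitted and assigned curve classes.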
DT40 TDP1 CPT = qHTS for Inhibitors of human tyrosyl-DNA phosphodiesterase 1 (TDP1): qHTS in cells in presence of CPT | 12% of 420,000 active | AID 686979, 2013 | Potency, µM (titrated, usually from 46.2 µM), without a hit: at the highest dose activity change, negative = growth inhibition, hits mostly inhibitors | chicken DT40 Tdp1-/-;hTDP1 cells + 20 nM CPT, ATP luminescence, 48 h; note: potency is the fitted concentration of half-maximal effect; nearly all actives have a fitted effect of over 55% in size
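Cell growth measured by CellTiter-Glo luminescence after a minimum 48 h, 37 C compound exposure with 20 nM CPT in Tdp1-knockout DT40 cells stably expressing hTDP1, seeded 400/well; qHTS titration format.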
IL-1B inflam inh = qHTS for Inhibitors of Inflammasome Signaling: IL-1-beta AlphaLISA Primary Screen; THP-1 LPS/ATP IL-1B secretion, AlphaLISA, 16 h; stronger effect = lower value; activity change, % at 57.5 µM; 4.7% of 360,000 active; AID 743279, 2014; in the data active = activity change below about -50%; inconclusive = mostly about -30% to -49%
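Secreted IL-1B measured by AlphaLISA bead assay after 16 h compound exposure of THP-1 cells; compounds (final up to 57.5 uM) added 1 h before LPS (250 ng/mL) and ATP (1.25 mM) stimulation; lower signal means less secretion.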
DT40 TDP1 no CPT = qHTS for Inhibitors of human tyrosyl-DNA phosphodiesterase 1 (TDP1): qHTS in cells in absence of CPT; DT40 Tdp1-/- hTDP1 cells, no CPT, ATP luminescence, 48 h; Potency, µM (doses to about 46.2 µM), inactives show at the highest dose activity change, negative = growth inhibition, actives largely listed as inhibitors; 15% of 420,000 active; note: potency is the fitted concentration of half-maximal effect; nearly all actives have a fitted effect of over 55% in size
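Compound effects on proliferation are scored in DT40 Tdp1-/-;hTDP1 cells in the absence of CPT. ATP levels (CellTiter-Glo luminescence) are recorded after a ≥48 hr, 37 °C incubation.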
HT1080 IDH1KD tx = qHTS for induction of synthetic lethality in tumor cells producing 2HG: qHTS for the HT-1080-IDH1KD cell line. HT-1080 IDH1 knockdown viability, ATP luminescence, 48 h. Potency, µM (doses to about 46.1 µM), for inactives: at the top dose activity, negative = toxicity, hits mostly cytotoxic. 2% of 360,000 active;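 note: potency is the fitted concentration of half-maximal effect; 0% = DMSO wells and -100% = cell-free medium wells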
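After a 2 h attachment period, IDH1KD HT-1080 cells took pin-transferred compound for 48 h at 37 °C; ATP-based luminescence after 10 min room-temperature reagent incubation reported viability.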
* = called active by the depositor; u = inconclusive; x = not tested or not shown; ! = a repeat was not active; [ ] = another dose, or the depositor's remark. Sampled rows, rich in hits. Any-hit rate of the full collection: about 19%. Unless noted, calls come from the whole dose curve; as a rule, active = well fitted curve in the direction sought with a large enough effect; inconclusive = small, poorly fitted or top-dose-only effect, or another doubt; inactive = no such curve, though single readings can be large; an effect the other way counts as inactive or inconclusive. Unless noted, % is set by controls: 0 for no effect and ±100 for the full control effect.

SMILES | HT1080NT lethal | DT40 TDP1 CPT | IL-1B inflam inh | DT40 TDP1 no CPT | HT1080 IDH1KD tx
Cc1c(CCOC(=O)CC23CC4CC(CC(C4)C2)C3)sc[n+]1CC(=O)c1ccccc1 | -22% | 21µM* | u | 15µM* | u
O=C(C[n+]1ccc2ccccc2c1)Nc1cc(C(F)(F)F)ccc1Cl | -5% | 21µM* | -58* | u | -19%
CC(=O)c1ccc(N2CCN(C(=O)c3cn(C)c(=O)c4c3c3ccccc3n4C)CC2)cc1 | x | u | x | 23µM* | x
CC(C)=CCc1c(-c2ccc(O)cc2O)oc2c3c(cc(O)c2c1=O)OC(C)(C)C=C3 | u | 21µM* | -4 | u | -28%
COc1ccc(NC(=O)c2ccc(C(=O)c3cc(OC)ccc3OC)cc2)cc1 | -16% | 4% | 19 | -8% | 2%
O=S(=O)(Nc1ncccn1)c1ccc(NC(=S)NCc2cccnc2)cc1 | 21% | 8% | 13 | 4% | 20%
COc1ccc(OC)c(S(=O)(=O)NC(C)(C)C)c1 | -1% | -22% | -13 | -12% | 1%
CCO[C@@H]1OC(C(=O)N2CCCCCCC2)=C[C@H](c2cn(C(C)=O)c3ccccc23)[C@H]1CCCO | -5% | 16µM* | -53* | u | -6%
Cc1ccc(-c2csc(N/N=C/C=C/c3ccccc3)n2)cc1 | 4%[9.24 µM] | u | -28 | u | u
COc1cccc(-c2csc(N3CCN(C(=S)Nc4cccc(Cl)c4)CC3)n2)c1 | u | -15% | -81* | -25% | u
O=C(C[n+]1cccc(O)c1)NCc1ccc(Cl)cc1 | 0% | 15% | -8 | -5% | -5%
CCOC(=O)C1=CC[C@@H](c2cc3ccc(OC)cc3n2C)N(S(=O)(=O)c2ccc(C)cc2)[C@H]1C(=O)OCC | u | u | 33 | u | 7%
COCCCn1c(=O)c2ccccc2n(CC(=O)NC2CCCCC2)c1=O | 17% | 14% | 0 | 0% | 10%
COc1ccc(S(=O)(=O)NCc2ccc3c(c2)CCN3C(=O)c2ccc(C)cc2)cc1Cl | x | 21µM* | x | 16µM* | x
Cc1ccc(S(=O)(=O)Nc2ccccc2C(=O)N2CCCCCC2)cc1 | -5% | -4% | 9 | -18% | 7%
Cn1ncc2c(N)nc(NCCO)nc21 | 10% | 1% | -9 | -4% | 15%
CC(C)Cc1ccc(S(=O)(=O)N2CCCC2)cc1 | 7% | u | -3 | u | 6%
Cc1ccc(OCCCn2c(C3CC(=O)N(c4cccc(Cl)c4)C3)nc3ccccc32)c(C)c1 (stereo unspecified) | x | -100% | x | 9.2µM* | x
CC(=O)Nc1ccccc1-c1nc(CNC(=O)c2ccc(F)c(F)c2)c(C)o1 | x | -6% | x | -11% | x
C/C(=C\c1ccco1)CN1CCOc2ccc(CN3CCC(Oc4cccnc4)CC3)cc2C1 | x | 2%[9.04 µM] | x | -33% | x
Cc1ccc(-n2c(=O)c3sccc3n(CC(=O)NCc3ccco3)c2=O)cc1 | 17% | -26% | 7 | -2% | -4%
COCCCNC(=O)c1ccc(Cn2c(=O)c3ccccc3n(Cc3ccccc3C)c2=O)cc1 | u | u | 6 | u | 16µM*
FC(F)(F)c1ccc(Sc2n[nH]c(C(F)(F)F)n2)nc1 | -10% | u | 17 | 29µM* | -5%
Cc1nc(N2CCN(Cc3ccc(Cl)cc3)CC2)c2oc3ccccc3c2n1 | -24% | 23µM* | -63* | 16µM* | u
COc1ccc(C(=O)NNC(=O)CCn2nnc(-c3ccc(C)cc3)n2)cc1OC | 0% | -17% | 11 | -24% | -3%
SMILES | HT1080NT lethal | DT40 TDP1 CPT | IL-1B inflam inh | DT40 TDP1 no CPT | HT1080 IDH1KD tx
Cc1ccc(C)c(N2CCN(C(=O)c3cc(S(=O)(=O)N4CCCC4)cn3C)CC2)c1 | -5% | 18µM* | -14 | 21µM* | -1%
CCOc1cccc2cc(-c3nc4sc5c(c4c(=O)[nH]3)CCC(C(C)(C)C)C5)c(=O)oc12 (stereo unspecified) | x | -6% | x | -3% | x
Cc1ccc2sc(N(CCCN(C)C)C(=O)c3nc4ccccc4s3)nc2c1C | u | 13µM* | -29 | 6.5µM* | 21µM*
COc1ccc([N+](=O)[O-])cc1C(=O)Nc1ccc(Cc2ccncc2)cc1 | 13% | -12% | 2 | u | 1%
COc1ccc(/C=N/NC(=O)COc2ccccc2-c2ccccc2)cc1 | 2.3µM* | 0.58µM* | 106 | 0.65µM* | 0.82µM*
NC(=O)c1ccc(/C(N)=N/S(=O)(=O)c2cc(C(F)(F)F)cc(C(F)(F)F)c2)cc1 | -4% | -1% | 0 | u | -7%
COc1cccc(C2c3[nH]c4ccccc4c3C[C@H]3C(=O)N(CCCCCO)CC(=O)N23)c1 (stereo partly specified) | -11% | -18% | u | -8% | -23%
COC(=O)c1ccc(NC(=O)CCC(=O)c2ccc(F)cc2)cc1 | u | -13% | -14 | 4% | -25%
Cc1cc2ncn(/N=C/c3ccc([N+](=O)[O-])o3)c2cc1C | -6% | 13µM* | u | 13µM* | 7.9µM*
CC(C)(Cc1ccc(O)cc1)NC(=O)CC(=O)N/N=C/c1ccc(Cl)cc1 | u | u | -4 | 18µM* | -22%
Cc1ccc(C(CC(=O)O)NC(=O)c2ccc(S(=O)(=O)N3CC(C)OC(C)C3)cc2)cc1 (stereo unspecified) | 9% | -1% | 32 | -1% | 9%
Cc1ccc(S(=O)(=O)N(C)c2ccc(C(=O)NCC(c3cccs3)N3CCOCC3)cc2)cc1 (stereo unspecified) | -4% | 21µM* | -6 | u | -11%
S=C(NCC1CCCO1)c1ccc(Br)cc1 (stereo unspecified) | 0% | u | -84* | u | -12%
O=C(Nc1cc(Cl)ccc1N1CCOCC1)c1cccnc1 | 2% | 0% | -1 | -26% | 9%
CC(=O)N1CCC(C(=O)OCc2ccccc2F)(c2ccccc2)CC1 | u | u | 9 | 21µM* | -8%
CCn1ncc(C2=NOC(C(=O)NCc3ccc(Cl)cc3)C2)c1C (stereo unspecified) | 4.5µM* | 5.8µM* | 55 | 5.8µM* | 6.3µM*
COc1ccc(C(CNC(=O)c2cccc(NS(=O)(=O)c3ccccc3)c2)N(C)C)cc1 (stereo unspecified) | 0% | -26% | 5 | -17% | 10%
